Legend:
[1] = test system: Vero E6 infected with SARS-CoV-2; assay: morphology score (similarity to uninfected cells); higher = more like uninfected cells; settings: 24 h
[2] = test system: Vero E6 infected with SARS-CoV-2; assay: SARS-CoV-2 infection rate relative to infected DMSO; higher = more infection, active = 60 or less; settings: 24 h

| SMILES | morphology score [1] | SARS-CoV-2 infection rate [2] |
| --- | --- | --- |
| CCn1c2ccccc2c2cc(Nc3ccnc(NCCCN4CCOCC4)n3)ccc21 (0.833333 µM) | 0.235 | 93% (inactive) |
| Cc1ccc(-c2ncc[nH]2)cc1NC(=O)c1ccc(OCc2ccccn2)cc1 (10 µM) | 0.0587 | 97% (inactive) |
| CCCNC(C)C(=O)Nc1c(C)csc1C(=O)OC (centres undefined) [articaine] (10 µM) | 0.0926 | 98% (inactive) |
| CCCCc1cc2ccccc2c(OCCN(C)C)n1 [dimethisoquin] (10 µM) | 0.41 | 71.5% (inactive) |
| Nc1nc(=O)[nH]cc1F [flucytosine] (10 µM) | -0.016 | 107% (inactive) |
| Cc1nc(-c2cccnc2)sc1C(=O)Nc1ccccc1-c1cn2c(CN3CCOCC3)csc2n1 (10 µM) | 0.215 | 98% (inactive) |
| Cc1ccc(CNc2ncnc3ccc(-c4ccc(CO)o4)cc23)o1 (10 µM) | 0.497 | 106% (inactive) |
| COc1cccc([C@@H](C)NCCCc2ccccc2Cl)c1 [tecalcet] (10 µM) | 0.534 | 50.5% (active) |
| CCCCn1ccc(N2CCC(c3ccccc3)CC2)c(Cl)c1=O (10 µM) | -0.265 | 116% (inactive) |
| COCC1(CO)C(=O)C2CCN1CC2 (centres undefined) (10 µM) | 0.212 | 80.5% (inactive) |
| C[C@H](O)[C@H](O)[C@H]1CNc2nc(N)[nH]c(=O)c2N1 [sapropterin] (10 µM) | -0.0335 | 95.5% (inactive) |
| N[C@H]1CC[C@H](N[C@@H]2C[C@H]2c2ccccc2)CC1 (10 µM) | 0.432 | 79.5% (inactive) |
| CO[C@H]1C[C@@H]2CC[C@@H](C)[C@@](O)(O2)C(=O)C(=O)N2CCCC[C@H]2C(=O)O[C@H]([C@H](C)C[C@@H]2CC[C@@H](O)[C@H](OC)C2)CC(=O)[C@H](C)/C=C(\C)[C@@H](O)[C@@H](OC)C(=O)[C@H](C)C[C@H](C)/C=C/C=C/C=C/1C [sirolimus] (10 µM) | -0.126 | 104% (inactive) |
| O[C@H]1[C@H](O)[C@@H](O)[C@H](O)[C@@H](O)[C@H]1O [inositol] (10 µM) | -0.166 | 95.5% (inactive) |
| CC(=O)C1=C(O)[C@@H]2[C@H]3c4c[nH]c5cccc(c45)C[C@H]3C(C)(C)N2C1=O [cyclopiazonic-acid] (0.833333 µM) | 0.361 | 76.5% (inactive) |
| CC(=O)C(=Cc1cc(O)c(O)c([N+](=O)[O-])c1)C(C)=O [nitecapone] (10 µM) | 0.103 | 102% (inactive) |
| CC[C@@H](C)N(C)C(=O)c1cc2ccccc2c(-c2ccccc2Cl)n1 (10 µM) | -0.122 | 111% (inactive) |
| C[C@H](NC[C@H](O)CP(=O)(O)CC1CCCCC1)c1ccc(Cl)c(Cl)c1 (10 µM) | -0.206 | 114% (inactive) |
| COCCOCCOc1ccc(C2=N[C@@](C)(C(=O)O)CS2)c(O)c1 (10 µM) | 0.128 | 102% (inactive) |
| [O-][n+]1ccccc1[S-].[O-][n+]1ccccc1[S-].[Zn+2] [pyrithione-zinc] (10 µM) | 0.0399 | 91.5% (inactive) |
| CC(C)C(N)=O [isobutyramide] (10 µM) | 0.073 | 111% (inactive) |
| Nc1nc(=O)n([C@H]2C[C@H](O)[C@@H](CO)O2)cc1F [fdcyd] (10 µM) | -0.201 | 97.5% (inactive) |
| CC(C)c1c2cc(-c3ccnc(N[C@H]4CC[C@H](NC5CCOCC5)CC4)n3)ccc2nn1C (0.833333 µM) | 0.108 | 90.5% (inactive) |
| O=C(CCCN1CC=C(n2c(=O)[nH]c3ccccc32)CC1)c1ccc(F)cc1 [droperidol] (10 µM) | 0.0599 | 112% (inactive) |
| CCCCNC(=O)[C@@H]1Cc2ccccc2N1C(=O)[C@@H](N)CC [butabindide] (10 µM) | 0.203 | 86.5% (inactive) |
| CCCCCCC[N+](CC)(CC)CCCCc1ccc(Cl)cc1 [clofilium] (10 µM) | 0.0344 | 118% (inactive) |
| N=C(N)NCCC[C@@H](N)C(=O)N[C@@H](CCCNC(=N)N)C(=O)N1CCC[C@H]1C(=O)N1C[C@H](O)C[C@H]1C(=O)NCC(=O)N[C@@H](Cc1cccs1)C(=O)N[C@@H](CO)C(=O)N1Cc2ccccc2C[C@@H]1C(=O)N1[C@H](C(=O)N[C@@H](CCCNC(=N)N)C(=O)O)C[C@@H]2CCCC[C@@H]21 [icatibant-acetate] (10 µM) | 0.105 | 102% (inactive) |
